In all, about 39,000 sequences were measured (“fluorescence intensity (a.u.)”: median about 4,300, highest 2% from about 39,000 on). For the sample, the highest values were picked, then their nearest neighbours and some sequences at random.

The assay deals with T1, OsSMF1 (Oryza sativa, UniProt Q6ZLB0 1-436).
T1 sequence: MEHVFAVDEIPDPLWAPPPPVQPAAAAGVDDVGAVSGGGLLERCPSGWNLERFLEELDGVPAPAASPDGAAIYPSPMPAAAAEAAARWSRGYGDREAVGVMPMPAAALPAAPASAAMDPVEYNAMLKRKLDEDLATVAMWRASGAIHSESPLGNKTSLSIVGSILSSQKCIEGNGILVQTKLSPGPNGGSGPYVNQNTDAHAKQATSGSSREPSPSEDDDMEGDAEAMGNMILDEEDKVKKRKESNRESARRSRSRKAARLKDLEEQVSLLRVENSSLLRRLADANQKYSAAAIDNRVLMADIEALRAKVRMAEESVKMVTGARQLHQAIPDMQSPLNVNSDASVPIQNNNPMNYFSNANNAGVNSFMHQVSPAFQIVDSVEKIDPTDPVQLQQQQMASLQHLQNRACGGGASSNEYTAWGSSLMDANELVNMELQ
The experiment in a line: protein-binding microarray (RPBM); PBS, 2% BSA, 51.3 ng/ul salmon testes DNA, 50 uM zinc acetate, 200 nM TF, 25 C, 1 h; high values mean tight binding. The settings on record: protein: recombinant; tags: N-terminal polyhistidine and DsRed monomer fusion (pET32a); chain copies: 2; label: CyDye5-dUTP incorporated in the synthesized complementary strand; 3' TTTTT single-stranded linker to array surface; dsDNA, one strand shown. The method, boiled down: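 Transcription factors, each fused N-terminally to a polyhistidine tag and DsRed, were expressed in E. coli BL21-CodonPlus and purified on Ni–NTA. A custom Agilent array was made double-stranded by primer extension with Cy5-dUTP and blocked with 2% BSA. It was incubated with 200 nM protein in PBS, 2% BSA, salmon testes DNA and 50 µM zinc acetate at 25 °C for 1 h, then washed. The binding signal is per-feature fluorescence intensity (arbitrary units) read on an Axon 4000B scanner.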
As to “CGCGACACGACACGACACGACACGACGGCACGAGCCCACCCGGAGTCACCTAGTGCAG”, the binding signal is 4540 fluorescence intensity (a.u.).
On to “TTCCAACCCGCCCCGTGTGCTGACGTGGCAGCCATGTTGGCGGAGTCACCTAGTGCAG”, for which the binding signal was 19300 fluorescence intensity (a.u.).
On to “TGTTTAATAATAAATTTAGTAACATCAATTTTACATGATTCGGAGTCACCTAGTGCAG”, for which the binding signal is 46100 fluorescence intensity (a.u.).
In the case of “GGTTCCATGCCTCGCCGTTTATCTATCTAATTTACTAGCACGGAGTCACCTAGTGCAG”, the binding signal was 3170 fluorescence intensity (a.u.).
For the sequence “GAGCAGCCAGCTCGCCAAGCCTAGCCATTCTTGATCTCTTCGGAGTCACCTAGTGCAG”, the binding signal is 3280 fluorescence intensity (a.u.).
With “AAGAGGGAGGGGAGGGTTCGCGAACCAGTAGAAAACGGCTCGGAGTCACCTAGTGCAG”, the binding signal was 3390 fluorescence intensity (a.u.).
Turning to “AGTAAAAGGAGCCACGTAGGCGCCACGTCATCCAAAACCACGGAGTCACCTAGTGCAG”, the binding signal is 47600 fluorescence intensity (a.u.).
Regarding “GGATGATGTGACTTAATAACAGAAGAGAGAAATAATATTACGGAGTCACCTAGTGCAG”, the binding signal was 40600 fluorescence intensity (a.u.).
With “AACGGGGCCTCGTAGCAACAGCTCTGACGCACGTGACCTCCGGAGTCACCTAGTGCAG”, the binding signal was 5400 fluorescence intensity (a.u.).
The value for “CTCTCTCCTCGTCTTCCTCGCGCTGACTCTTCTCCTCCTCCGGAGTCACCTAGTGCAG” was 3180 fluorescence intensity (a.u.); that for “GAGAATTCTCCACGAAAAGAGGAGAACGAACCACATCAAACGGAGTCACCTAGTGCAG” was 3380 fluorescence intensity (a.u.); that for “GAGCCGCTGATCCGCTGCACGGCGGCGCGGAGCGCGTCGACGGAGTCACCTAGTGCAG” was 39100 fluorescence intensity (a.u.).
As to “CCCTCTCCACATTCTCTTCCACCTGTGTTCCCCTTTTCTTCGGAGTCACCTAGTGCAG”, the binding signal is 3320 fluorescence intensity (a.u.).
“CACTCCCATTCCCATCCTCCACATCCCGCGCCATCGACCTCGGAGTCACCTAGTGCAG”: the binding signal is 3400 fluorescence intensity (a.u.).
Turning to “AGCAAATATTTACTGTAGTACTACACTGTCAAATCATGTACGGAGTCACCTAGTGCAG”, the binding signal was 3610 fluorescence intensity (a.u.).
For the sequence “TCCCGCCACAAGCAACCAAGAAATCAAGAAACCGTTTCAGCGGAGTCACCTAGTGCAG”, the binding signal is 19600 fluorescence intensity (a.u.).
In the case of “AAACGAATCTAGGAATATATGTGACACATCATAGTACTACCGGAGTCACCTAGTGCAG”, the binding signal was 4370 fluorescence intensity (a.u.).
Take “GGCAACGCACCACGCTGCACGCGTCCGTGGTCGCCGCGAACGGAGTCACCTAGTGCAG”: the binding signal was 3150 fluorescence intensity (a.u.).
On to “TTTTGACCCGGTTTTAGCCTACGTGACGGCTAAGTCAGCGCGGAGTCACCTAGTGCAG”, for which the binding signal is 4480 fluorescence intensity (a.u.).
As for “ACCACCCGAGACGCGACGTGGCGGCGGGCATGCAGCACCCCGGAGTCACCTAGTGCAG”, the binding signal was 5050 fluorescence intensity (a.u.).
In the case of “TCCATGGCGCCACACGTCACCACCTTCTCACACCCTCGTCCGGAGTCACCTAGTGCAG”, the binding signal is 18400 fluorescence intensity (a.u.).
With “AGCCTAGGAGGAGATGTGACCTCACAGTCAGGTGTCATCGCGGAGTCACCTAGTGCAG”, the binding signal was 3660 fluorescence intensity (a.u.).
In the case of “TATTTGTATTATGTTGCAAATGTTGCAATATATATATTTACGGAGTCACCTAGTGCAG”, the binding signal is 15300 fluorescence intensity (a.u.).
Then “GAAAGCTAGAAGAGAAATTGACCTGGATTGAGTTTTGTGCCGGAGTCACCTAGTGCAG”, with 4170 fluorescence intensity (a.u.); and “CGCTGGTGAAGTGGTGATGCGCCTAATCGTTTTCTTCGCGCGGAGTCACCTAGTGCAG”, with 3260 fluorescence intensity (a.u.); and “AACCTCAATGTTCCACGTCATCATTAATTTACAGCCGTTGCGGAGTCACCTAGTGCAG”, with 39400 fluorescence intensity (a.u.).
For the sequence “GTCCAGATTCGTTGTACTAGAATATGTCAGATCCAGTCCTCGGAGTCACCTAGTGCAG”, the binding signal is 3410 fluorescence intensity (a.u.).
As to “GTTTATTCCAAGTGGTGGATGCTGATGAATTAAGTATATACGGAGTCACCTAGTGCAG”, the binding signal was 3140 fluorescence intensity (a.u.).
Then “CCCAGCTGTCTTTCCTCCAGGTCACCTGACAAATGTCACTCGGAGTCACCTAGTGCAG”, with 3950 fluorescence intensity (a.u.); and “CCCACCCCGCGTGCAGCTTAGGCGAACCCTCCTCCCTCCGCGGAGTCACCTAGTGCAG”, with 3660 fluorescence intensity (a.u.).
Regarding “GCGGCGCATCCAGGAGGTTGAGTCGAGCACGCCACCGCTGCGGAGTCACCTAGTGCAG”, the binding signal is 3420 fluorescence intensity (a.u.).
With “GGTTGTTCTAACAAATTGTTTATAAAACAATTTGATTTTGCGGAGTCACCTAGTGCAG”, the binding signal is 3570 fluorescence intensity (a.u.).
Consider “CATTCTCCTTCTCTCTCGTACGGCTAGAGGTTGAAGACGACGGAGTCACCTAGTGCAG”, for which the binding signal was 3760 fluorescence intensity (a.u.).
Then “TTTCGGGATCCGACACGGGCTGAATCCGGCCCATCCAAACCGGAGTCACCTAGTGCAG”, with 37800 fluorescence intensity (a.u.).
On to “ACCATGGTCTAACCTACGTGGCATGCCACGTGTGCGTGTGCGGAGTCACCTAGTGCAG”, for which the binding signal was 56000 fluorescence intensity (a.u.).
On to “TTGCCGTATCGGCTCGCCTGAAAGCGTGTCATTAGCATGACGGAGTCACCTAGTGCAG”, for which the binding signal was 3950 fluorescence intensity (a.u.).
Regarding “CTCCTGCCCACCAATCTTGCGGCGGAAAACAAGGCGTGATCGGAGTCACCTAGTGCAG”, the binding signal is 4000 fluorescence intensity (a.u.).
For “TACGTGTGTTGATTTCCGTGACATATGCATAAATTTCTTTCGGAGTCACCTAGTGCAG”, the binding signal was 3530 fluorescence intensity (a.u.).
Then “GGCGGCGATGGCGGCCGTGCTGACGGACGATTTCCTGCTCCGGAGTCACCTAGTGCAG”, with 3220 fluorescence intensity (a.u.).
Then “TGGATATGCATGCGTACGTACGTAGCTTACCTATAGCTAGCGGAGTCACCTAGTGCAG”, with 3500 fluorescence intensity (a.u.).
For the sequence “CCACAAACCAAACCAACCCAAGATATCCTGATGAACCAAACGGAGTCACCTAGTGCAG”, the binding signal was 35300 fluorescence intensity (a.u.).
As for “AGTTGTGATGTCGCCACGTTGGCGGCCGGCGACTGCGCCACGGAGTCACCTAGTGCAG”, the binding signal is 12000 fluorescence intensity (a.u.).

Values taken from publication PMC7819943, “Rice protein-binding microarrays: a tool to detect cis-acting elements near promoter regions in rice”.
